# Screening results: PubChem BioAssay, National Center for Advancing Translational Sciences (NCATS)
# Sfp PPTase inh = inhibitors of Bacillus subtilis Sfp phosphopantetheinyl transferase | Biochemical Sfp PPTase activity, qHTS | Potency, µM, for the others: largest response in the series, negative = inhibition, hits mostly inhibitors | hit rate 3.5% among 310,000;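 further: the enzyme is Sfp with the accession as filed and its product quenches rhodamine fluorescence; 0% = enzyme reaction without inhibitor and -100% = no enzyme wells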
#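 Compounds were incubated with enzyme (final 15 nM) for 15 min at room temperature before substrate addition started the reaction. Fluorescence at 525 nm excitation, 598 nm emission was recorded immediately and after 30 minutes.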
# RORgamma inh = blocks mouse ROR gamma transcriptional activity | Potency, µM (series often up to 53.6 µM), inactives show at the top dose activity change, negative = inhibition, most hits filed as inhibitors | hit rate 5.4% among 310,000 | Drosophila S2 Gal4-RORgamma UAS-luciferase reporter, 20 h; further: on the % scale 0 is the no-effect control and ±100 the full control effect; nearly all actives have a fitted effect of over 60% in size
#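 Luciferase reporter read in Schneider cells carrying Gal4-RORγ (mouse) and UAS-Photinus luciferase; cells given compound 1 h before 700 uM copper sulfate induction, then incubated 20 h at ambient temperature.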
# VP16 counter = counter-screen for ROR gamma inhibitors: Gal4-VP16 reporter; Drosophila S2 Gal4-VP16 UAS-luciferase, luminescence, 20 h; Potency, µM (series often up to 53.6 µM), for inactives: at the top dose activity, negative = inhibition, actives largely listed as inhibitors; hit rate 3.5% among 310,000;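 further: Gal4-VP16 expression switched on by copper sulfate through the metallothionein promoter; on the % scale 0 is the no-effect control and ±100 the full control effect; nearly all actives have a fitted effect of over 50% in size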
# Epigenetic reg = epigenetic control regulation, reporter derepression; hit rate 0.2% among 280,000; murine LDR cells, GFP reporter derepression, 30 h; AID 1865; Potency, µM (titrated, usually from 53.9 µM), inactives show top-dose GFP activation, actives largely listed as activators; further: % of control where 0% means no effect; nearly all actives have a fitted effect of over 60% in size
#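 Murine LDR cells carrying a silenced, genomically integrated CMV-driven GFP reporter were exposed to compound for 30 hours at 37 C. After PBS washes, GFP-positive cells (20–120 um objects) were counted by laser-scanning microplate cytometry.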
# ClpP mod = qHTS Assay for Activators of ClpP; ATP-dependent Clp protease proteolytic subunit (Bacillus subtilis (strain 168)), P80244; purified B. subtilis ClpP, FRET peptide cleavage, 20 min; Potency, µM (highest dose often 57.5 µM), for inactives: at the top dose activity change, negative = active; hit rate 1.9% among 340,000; active means well fitted falling curve with a large enough effect; inconclusive means small, poorly fitted or top-dose-only effect; inactive means no such curve, though single readings can be large or run the other way; further: the source files actives as falling curves though it sought activators and does not explain the sign; nearly all actives have a fitted effect of over 65% in size
#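 Purified B. subtilis ClpP, 10 microg/mL final in Tris/HCl pH8 with KCl, BSA, glycerol and Tween-20, cleaved an Abz/nitrotyrosine-quenched decapeptide. Fluorescence (ex 320, em 430) was read at 0 and 20 min at room temperature. Delta was normalized to 5.8 microM ADEP and DMSO/no-enzyme controls.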
# PINK1 expr mod = modulators of PINK1 expression; PINK1 immunofluorescence, high-content cytometry, 24 h; Potency, µM (top dose mostly 76.6 µM), for inactives: top-dose activation (PINK1 increase), most hits filed as activators; hit rate 0.2% among 410,000; AID 624263; active means well fitted activation curve with a large enough effect; inconclusive means small, poorly fitted or top-dose-only effect; cell line not stated here; further: % of control where 0% means no effect; nearly all actives have a fitted effect of over 65% in size
#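 Stable cell line treated 24 h with compounds at 5 concentrations (CCCP controls), then fixed and immunostained for PINK1 plus nuclear and cell stains; PINK1 immunofluorescence quantified by laser-scanning microplate cytometry.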
# * hit, by the source's call; ? = inconclusive; nt = no result given; ! = repeats disagree; [ ] = remark or other dose. This is a sample that favours compounds with a hit; in the whole collection about 8.1% have one here. Unless noted, the call rests on the fitted dose curve; in most records, active means well fitted curve in the direction sought with a large enough effect; inconclusive means small, poorly fitted or top-dose-only effect, or another doubt; inactive means no such curve, though single readings can be large; an effect the other way counts as inactive or inconclusive. Potency means the concentration at half of the fitted maximal effect.
SMILES,Sfp PPTase inh,RORgamma inh,VP16 counter,Epigenetic reg,ClpP mod,PINK1 expr mod
COc1cc(NC(=S)N2CCN(C/C=C/c3ccccc3)CC2)cc(OC)c1,4.6%,11.2µM*,?,-1.0%,-2.5%,2.5%
CCc1ccccc1N1C(=O)N(C)c2ccccc2S1(=O)=O,nt,nt,nt,-1.3%,0.4%,0.5%
Cc1ccccc1OCc1ccc(-c2nc(C#N)c(NCc3cccnc3)o2)o1,nt,nt,nt,-1.6%,3.9%,-0.9%
Cc1ccc(OCCSc2nc3ccccc3n2CCC(=O)O)cc1C,nt,nt,nt,1.1%,0.4%,-0.3%
CCn1cc(S(=O)(=O)c2ccc(C)cc2C)c(=O)c2cc(F)c(N3CCCC3)cc21,nt,nt,nt,-0.4%,31.6µM*,-1.1%
COc1ccc(Oc2nc3c(c(=O)n(Cc4ccccc4Cl)c(=O)n3C)n2C)cc1,nt,nt,nt,-1.0%,-2.0%,0.3%
O=C(CSc1nc(-c2ccccc2)c(-c2ccccc2)[nH]1)NCCN1C(=O)CSC1=O,0.6%,-20.1%,-1.4%,1.0%,31.6µM*,2.8%
CCN1CCN(Cc2c(O)ccc3c(=O)c(-c4ccccc4OC)coc23)CC1,5.9%,2.9%,-4.9%,-1.1%,?,nt
C=CCOC(=O)/C(=C/c1ccco1)NC(=O)/C=C/c1ccccc1,14.1%,18.1%,10.7%,-1.0%,-1.2%,0.5%
CC(C)C[C@H](NC(=O)c1[nH]cnc1C(=O)N[C@@H](C)c1ccccc1)C(=O)OC(C)(C)C,19.5%,0.631µM*,0.631µM*,11.9%,2.5%,-0.3%
Fc1ccc(CN2CCN(C(c3ccccc3)c3ccccc3)CC2)cc1,-25.9%,22.0%,-24.6%,nt,0.2%,39.8µM*
CC(C)(C)NCC(O)COc1ccccc1C(C)(C)C (centres undefined),1.6%,-4.2%,2.0%,0.8%,1.3%,nt
O=C(C1CC1)N1CCC(C(O)(c2ccccc2)c2ccccc2)CC1,7.9%,21.7%,-9.3%,-6.7%,-1.7%,-1.1%
Cc1sc2ccc3sccc3c2[n+]1C,2.82µM*,4.9%,-18.1%,0.1%,nt,0.5%
Cc1cccc(NC(=O)c2nc[nH]c2C(=O)Nc2cccc(C)c2)c1,17.6%,1.41µM*,2.82µM*,-4.1%,nt,17.5%
CNC(=O)NC(=O)C(NC1CCCc2ccccc21)c1ccccc1 (centres undefined),6.7%,-12.7%,11.1%,nt,0.1%,0.9%
Cc1ccc(NC(=O)C2CCN(c3nc(-c4ccc(C(C)C)cc4)no3)CC2)c(Cl)c1,nt,nt,nt,8.8%,-1.4%,0.6%
O=C(Cn1nc2c(cc1=O)CCCC2)NCc1ccccc1,nt,nt,nt,0.0%,-1.3%,7.5%
O=C(c1ccccc1)c1ccc(Cn2cc(CCCO)nn2)cc1,17.0%,?,12.6µM*,nt,0.0%,0.0%
COC(=O)c1c(C)nc(C)c(C(=O)OC)c1-c1ccc(OC)c(OC)c1,20.2%,-0.7%,0.7%,1.1%,nt,-0.1%
CCCCCC/C=C/c1ccc(OC)c(C2C3C=CCC(C)C3C(=O)N2Cc2ccccc2)c1 (centres undefined),5.4%,-8.4%,3.7%,nt,nt,nt
COc1ccc(-c2cnc(N)n2C)cc1,2.4%,-27.7%,0.4%,1.1%,-1.9%,0.0%
Cc1cc(C(=O)CCl)c(C)n1-c1cccc(S(=O)(=O)N2CCOCC2)c1,-14.7%,10µM*,-11.6%[10 µM],0.0%,nt,-1.7%
Cc1ccc(S(=O)(=O)/N=C2/C=C(C3C(=O)CC(C)(C)CC3=O)C(=O)c3ccccc32)cc1,?,11.2µM*,?,2.6%,-1.9%,7.1%
Cc1ccc2[nH]c3c(=O)n(CCCN4CCOCC4)cnc3c2c1,3.5%,27.8%,2.4%,-1.0%,14.1µM*,0.3%
SMILES,Sfp PPTase inh,RORgamma inh,VP16 counter,Epigenetic reg,ClpP mod,PINK1 expr mod
Cc1nc2c(c(=O)[nH]1)CSCC2,-8.6%,18.5%,-1.4%,nt,nt,nt
c1ccc2c(c1)nnn2Cc1nnc2sc(-c3ccc4c(c3)OCCO4)nn12,17.8µM*,7.7%,1.3%,0.0%,31.6µM*,2.1%[38.3 µM]
COc1ccc(NC(=O)CSc2ccc(-c3ccco3)nn2)cc1,31.6µM*,-13.2%,0.9%,nt,0.6%,6.4%
CCCCCN1C(C(=O)c2ccccc2)=C(NC(=O)c2ccccc2Cl)c2ccccc2S1(=O)=O,nt,nt,nt,-0.1%,1.2%,6.5%
COc1cc(C(=S)N2CCOCC2)ccc1OC(=O)c1ccccc1,-3.1%,nt,nt,nt,0.1%,0.8%
FCCCOc1ccc(-c2nccc(-c3ccc(Cl)cc3)n2)cc1,?,-0.1%,15.7%,4.3%,-8.0%,4.4%
COC(=O)Cc1ccc(NC(=S)N2CCC(Cc3ccccc3)CC2)cc1,11.4%,14.1µM*,?,nt,1.2%,-0.1%
O=C(Nc1ncc(Cc2ccccc2Cl)s1)c1ccc([N+](=O)[O-])cc1,7.6%,2µM*,2.82µM*,-1.1%,3.5%,4.9%
COc1ccc(/C=C(\C#N)c2nc3ccccc3c(=O)[nH]2)cc1OC,nt,nt,nt,-0.8%,0.8%,0.0%
O=C(CSc1ncc2c(n1)-c1ccccc1N(Cc1ccc(F)cc1)S2(=O)=O)NCCc1ccccc1,nt,nt,nt,9.8%,-24.4%,1.7%
Cc1ccc(Nc2nc(Nc3ccc(Cl)cc3)nc(N3CCOCC3)n2)cc1,nt,nt,nt,nt,7.2%,-0.1%
COc1ccccc1NC(=O)COC(=O)c1cnccn1,8.3%,-29.8%,5.2%,0.8%,2.6%,-1.1%
COCc1cc(C)nc(OCC(=O)N/N=C/c2cccc(OC)c2)c1C#N,2.2%,-8.6%,-15.8%,0.0%,28.2µM*,0.0%
Cc1cc(C=O)c(C)c2c1[nH]c1ccccc12,nt,nt,nt,nt,-7.2%,-0.7%
COc1cnc(N(C)C)nc1Sc1ccc(Cl)cc1,-3.0%,25.3%,-9.4%,2.5%,31.6µM*,-1.0%
CCc1ccc(NC(=O)CCCc2nnc3n(C(C)CC)c(=O)c4sccc4n23)cc1 (centres undefined),nt,nt,nt,1.3%,-4.4%,1.2%
Cc1nc([N+](=O)[O-])c(Br)n1CC(=O)c1ccc2ccccc2c1,-13.4%,14.1µM*,?,-1.2%,1.3%,-1.5%
Cc1cc(C)cc(N2CCn3c2nc2c3c(=O)n(C/C=C/c3ccccc3)c(=O)n2C)c1,nt,nt,nt,0.0%,-17.0%,-0.2%
CCC1=NN(C(=O)c2cccc(Br)c2)C(O)(c2ccc(Br)cc2)C1 (centres undefined),-8.5%,-6.9%[10 µM],-14.0%,1.1%,-1.5%,?
N=c1c(C(=O)NC2CCCC2)cc2c(=O)n3ccccc3nc2n1C1CCCC1,3.5%,0.7%,-25.2%,1.0%,3.16µM*,nt
CCN1c2ccccc2-c2nc3ccccc3n2C1c1ccncc1 (centres undefined),-4.1%,-1.1%,0.6%,-3.8%,?,-2.7%
Cc1cc(N2C(=O)C=CC2=O)c([N+](=O)[O-])cc1C,-98.3%,7.08µM*,4.47µM*,-0.6%,nt,0.4%
Cc1ccc(CNC(=O)CCC2CCCN(C(=O)c3ccc4c(c3)OCO4)C2)o1 (centres undefined),28.2µM*,36.6%,8.9%,-6.6%,nt,3.2%
